This note sets out measurements from PubChem BioAssay (NCI).

About 83,000 compounds went through this panel and 20% of them were active in at least one assay; those are over-represented in the sample as a whole.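 96-well plates, one dose, 48 hours. Percent growth reported; active if below 10.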 Activity calls are given as the source filed them.

For the experiment, the system named is CCRF-CEM leukemia. Kind of experiment: NCI-60 one-dose screen, 48 h (100 = growth as untreated, 0 = no growth, -100 = all killed). The note with it: 10 µM unless noted. How it is done:
Growth inhibition of the CCRF-CEM human tumor cell line is measured as a screen for anti-cancer activity. Cells are grown in 96 well plates and exposed to the test compound for 48 hours. Compounds are tested at a single concentration, which is 10^-5 M for most compounds. The reported endpoint is percent growth (GI% or GIPRCNT), where numbers from 0 - 100% represent growth inhibition, and numbers from -100% - 0 represent cell death. For example, a value of 40 represents 60% growth inhibition. A value of 0 means no net growth occurred over the course of the experiment. A value of -40 indicates 40% of cells at the beginning of the experiment died by the end of the experiment. A value of -100 means all cells are dead at the end of the experiment.
NCI-60 Human Tumor Cell Lines Screen was performed using the standard one-dose NCI protocol, which is described in more detail at https://dtp.cancer.gov/discovery_development/nci-60/default.htm.
Compounds with GIPRCNT values below 10 were considered active. Activity score was based on GIPRCNT using the following formula: […]
Score is 0 for GIPRCNT values of 100 or above, 50 for GIPRCNT values of 0, and 100 for GIPRCNT values of -100.
Turning to `CNS(=O)(=O)c1cccc(-c2ccc3c4c(n(C)c(=O)c3c2)-c2ccccc2C4=O)c1`, the growth was 6.13% (active). On to `C=C1C(=O)O[C@H]2[C@H]1CCC(/C=N/c1ncc(Br)cc1N)=C\CC[C@@]1(C)O[C@@H]21`, for which the growth is 0.102% (active). For the compound `Nc1ccc(C2=NN(C(=O)c3cc(-c4ccc(Cl)cc4)nc4ccccc34)C(c3ccccc3)C2)cc1` (stereo not given), the growth is 24.1% (inactive).

Turning to `CCC[S@@](=O)c1ccc2nc(NC(=O)OC)[nH]c2c1`, the growth is 86.4% (inactive).

For `COc1ccc(/C=C/C(=O)C(CC2CCC2)C(=O)/C=C/c2ccc(OC)c(OC)c2)cc1OC`, the growth was 8.4% (active). Take `CC1(c2ccccc2Cl)NC(=O)NC1=O` (stereo not given): the growth was 101% (inactive).

Regarding `Cc1cc(C)cc(Nc2nccc(-c3c(-c4ccc(F)cc4)ncn3C3CCNCC3)n2)c1`, the growth is -12.6% (active). To `COc1ccc(C(=O)c2cc(OC)c(OC)c(OC)c2)cc1OC(=O)CCl` belongs 14.9% (inactive); to `COc1ccc(Sc2[nH]c(C(C)=O)c3ccccc23)cc1`, 39.6% (inactive). To `COc1ccc([C@H]2[C@@H](F)C(=O)N2c2cc(OC)c(OC)c(OC)c2)cc1F` belongs 13.2% (inactive); to `CC(C)(C)c1ccc2oc(=O)n(SC(Cl)(Cl)Cl)c2c1`, 83.5% (inactive); to `Cc1cnc(SCc2ccc(Cl)cc2)[nH]c1=S`, 106% (inactive). `CC(=O)Oc1c2c(nc3c1c1ccccc1n3Cc1ccccc1)-c1ccccc1C2`: the growth is 91.5% (inactive). As to `O=C(/C(=C/c1ccc([N+](=O)[O-])cc1)SCc1ccc(Cl)cc1)c1ccc(F)cc1`, the growth is 4.66% (active). The value for `C=C1C(=O)O[C@H]2[C@H]1CC/C(COC(=O)NCC(=O)Nc1ccc(OC)c(C(N)=O)c1O)=C\CC[C@@]1(C)O[C@@H]21` was -15.8% (active); that for `NS(=O)(=O)c1ccc(-n2nc(-c3ccccc3)ccc2=O)cc1` was 95.6% (inactive); that for `C#CCOC(=O)[C@]1(C)CCC[C@]2(C)[C@H]3C[C@H]4C(C(C)C)=C[C@]3(CC[C@H]21)[C@@H]1C(=O)CCC(=O)[C@@H]14` was 67.1% (inactive). For `O=C1Nc2ccccc2C12C=C(c1ccccc1)Nc1c2c(-c2ccccc2)nn1-c1ccccc1` (stereo not given), the growth is 25.9% (inactive). The value for `CCCCn1c2cc(OCc3cn(-c4ccc(Cl)cc4)nn3)ccc2c2ccnc(C)c21` was 30.5% (inactive); that for `NS(=O)(=O)c1ccc(N2Cc3cc(Cl)ccc3OC3=C2C(=O)N(CC2CCCCC2)C3=O)cc1` was -38.8% (active). The value for `Cc1nc2sc(C(=O)Nc3cccc4ccccc34)c(N)c2cc1C(C)O` (stereo not given) was 9.13% (active); that for `CCCn1c2cc(OCc3cn(-c4ccc(Cl)cc4)nn3)ccc2c2ccnc(C)c21` was 56.8% (inactive). As to `COC(=O)/C=C1\SC(=Nc2ccc(F)cc2)N(CCc2c[nH]c3ccccc23)C1=O`, the growth is 68.2% (inactive). To `N#CC1C(c2ccc(Cl)cc2)=Nc2c(c(-c3ccccc3)nn2-c2ccccc2)C12C(=O)Nc1ccc(Cl)cc12` (stereo not given) belongs 19.2% (inactive); to `CCOC(=O)c1ccc(Nc2ncnc3ccc(NC(=O)c4ccccc4)cc23)cc1`, 91.2% (inactive). As for `NC(N)=NC(N)=Nc1cc2ccccc2c2ccccc12`, the growth is 38.6% (inactive). Regarding `c1cc(CNC23CC4CC(CC(C4)C2)C3)cc(C[N+](Cc2cccc(CNC34CC5CC(CC(C5)C3)C4)c2)(Cc2cccc(CNC34CC5CC(CC(C5)C3)C4)c2)Cc2cccc(CNC34CC5CC(CC(C5)C3)C4)c2)c1` (stereo not given), the growth was 3.92% [42 µM] (active). The value for `C#C[C@@]1(O)[C@@H](CO)O[C@@H](n2cc(F)c3c(N)ncnc32)[C@@H]1O` was 13.3% (inactive); that for `C=C(C)[C@@H]1CC[C@]2(C(=O)OCCOCCOCC[P+](c3ccccc3)(c3ccccc3)c3ccccc3)CC[C@]3(C)[C@H](CC[C@@H]4[C@@]5(C)CC[C@H](C)C(C)(C)[C@@H]5CC[C@]43C)[C@@H]12` was -63% (active).

For the compound `COCCc1n(Cc2ccc3ccccc3c2)c2ccccc2[n+]1Cc1ccc2ccccc2c1`, the growth is -9.95% (active). The value for `NS(=O)(=O)c1ccc(C2C3=C(CCCC3=O)OC3=C2C(=O)c2ccccc2C3=O)cc1` (stereo not given) was -10.5% (active); that for `C=C(C)[C@@H]1CC[C@]2(C(=O)OCCOCCOCC[P+](c3ccccc3)(c3ccccc3)c3ccccc3)CC[C@]3(C)[C@H](CC[C@@H]4[C@@]5(C)CC[C@H](OC(=O)C(Cl)Cl)C(C)(C)[C@@H]5CC[C@]43C)[C@@H]12` was 4.25% (active); that for `OCCNc1nc(NCCO)nc(Nc2ccc(C3=NN(c4cc(Cl)cc(Cl)c4)C(c4ccccc4)C3)cc2)n1` (stereo not given) was 24.3% (inactive). The value for `O=c1[nH]nc(-c2ccccc2)c2sc(NC(=S)Nc3ccc(Cl)cc3)nc12` was 99.2% (inactive); that for `O=C(CN1N=C(c2ccc(F)cc2)CCC1=O)Nc1nc2ccccc2s1` was -72.1% (active); that for `Nc1ccc(C(=O)Nc2cccc(C(=O)Nc3ccc4c(O)c(N=Nc5ccc(N=Nc6ccc(S(=O)(=O)O)cc6)cc5)c(S(=O)(=O)O)cc4c3)c2)cc1` was 98.5% (inactive).

As to `C/C(=N\NC(=O)c1ccncc1)c1ccc(N)cc1`, the growth was 92% (inactive). `COc1ccc(-c2cn(-c3ccc(Cl)cc3)c(=S)[nH]2)cc1OC`: the growth was 84.4% (inactive). To `COc1ccc(NC(=O)c2sc3nc(C)c(C(C)=O)cc3c2N)cc1` belongs 92.2% (inactive); to `CCOC(=O)/C(=C/c1c(-c2ccccc2)[nH]c2ccccc12)C(=O)c1ccc(Cl)cc1`, 14.5% (inactive).
